Compounds without any hit were thinned out: in the full panel of roughly 79,000, 15% have a hit. Activity calls are given as the source filed them. No stated cut-off is given here; in the data, active means growth inhibition above about 70%; inactive means the rest.
Test: NCI Yeast Anticancer Drug Screen. Data for the wt1 strain (AID 149);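 further: 0% = growth of vehicle-treated wt1 cultures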
Settings: S. cerevisiae wt1 strain (SPY 50644) growth inhibition, active compounds read high
Protocol: Growth inhibition of yeast strains with defined genetic alterations is measured as a screen for potential anti-cancer activity. Selected strains with alterations in DNA damage repair or cell cycle control were exposed to compounds and growth inhibition was measured relative to vehicle treated controls. The strain used in this assay is wt1

Measured: growth inhibition

OC(CN1CCCCC1)c1cc(Cl)c(Cl)c(Cl)c1 (stereo not given)
inactive: at 1.2 µM 4% | at 3.7 µM 9% | at 11.0 µM 6% | at 33.0 µM 6% | at 100.0 µM 14%

S=P(N1CC1)(N1CC1)N1CC1
inactive: at 1.2 µM -3% | at 3.7 µM -3% | at 11.0 µM -2% | at 33.0 µM -2% | at 100.0 µM -22%

COc1cc(N)ccc1Nc1c2ccccc2nc2ccccc12
inactive: at 1.2 µM -17% | at 3.7 µM -16% | at 11.0 µM -19% | at 33.0 µM -17% | at 100.0 µM 69%

Cc1ccc2c(ccc(/C=C/c3ccc(O)c4ncccc34)[n+]2C)c1
active: at 11.0 µM 85% | at 33.0 µM 94% | at 100.0 µM 81%
inactive: at 1.2 µM 4% | at 3.7 µM 30%

S=C1SCN(CCc2ccccc2)CN1CCc1ccccc1
inactive: at 1.2 µM 16% | at 3.7 µM -1% | at 11.0 µM 46% | at 33.0 µM 45% | at 100.0 µM 10%

S=c1[nH]nc(-c2ccc(Cl)cc2)s1
inactive: at 1.2 µM -18% | at 3.7 µM -21% | at 11.0 µM -25%
active: at 33.0 µM 78% | at 100.0 µM 96%

CC[C@@]1(OC(=O)CN(C)C)C(=O)OCc2c1cc1n(c2=O)Cc2cc3c(N)cccc3nc2-1
inactive: at 1.2 µM 0% | at 3.7 µM -2% | at 11.0 µM -1% | at 33.0 µM 6% | at 100.0 µM 25%

CC1OC(OC2CCCc3c(O)c4c(c(O)c32)C(=O)c2ccccc2C4=O)CC(N)C1O (stereo not given)
active: at 33.0 µM 92% | at 100.0 µM 99%
inactive: at 1.2 µM 1% | at 3.7 µM 12% | at 11.0 µM 35%

— PubChem BioAssay (NCI)
